aDG glyco act – alpha-DG glycosylation activation | Pro5-aDG cells, alpha-DG glycosylation AlphaScreen (IIH6); 0% Pro5, 100% B10-LARGE cell signal | activation, % at 10 µM | 360,000 tested, 0.22% active | AID 624168;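 active means activation of at least 8% versus controls, or a plate z-score of at least 8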;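 further: Pro5 are CHO cells carrying HIG-tagged alpha-DG that lacks glycosylation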
GRIN3A LBD mod – modulators (binders) of human NR3A ligand-binding domain. NR3A LBD differential scanning fluorimetry, Tm shift; 0% = protein alone, 100% = glycine-bound protein. Tm shift relative to glycine control, % at 25 µM. 340,000 tested, 2.5% active;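 active means melting temperature shift of at least 10% of the positive control shift, at one fixed dose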
FAS-TE inh – FAS thioesterase (human) inhibition; 360,000 tested, 0.67% active; recombinant FAS-TE, OMFH fluorogenic substrate, fluorescence endpoint; inhibition, % at 15 µM; P49327;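 active means compounds whose normalised, plate-corrected inhibition of enzyme fluorescence in the single-dose primary screen is 50% or more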;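 further: 0% = DMSO with enzyme and 100% = substrate without enzyme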
ADAM17 inh – ADAM17 inhibition, QFRET primary screen; recombinant ADAM17, EDANS/DABCYL FRET peptide cleavage; 370,000 tested, 0.83% active; P78536; inhibition, % at 6.95 µM; AID 720648;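 active means inhibition above the mean of compounds lying between control limits plus 3 SD, set per campaign, cut at about 8.5% in these data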;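 further: 0% = DMSO-only wells as the low control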
ADAM10 inh – ADAM10 inhibition, QFRET primary screen; O14672; recombinant ADAM10, EDANS/DABCYL FRET peptide cleavage, 3 h; inhibition, % at 7 µM; 370,000 tested, 0.62% active;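 active means inhibition above a per-campaign cutoff equal to the mean of compounds falling between control-based bounds plus 3 SD, cut at about 20% in these data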;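 further: 0% = DMSO wells while the 100% control is not disclosed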
* = called active by the depositor; i = inactive; · = not tested or not shown. Most compounds without a hit are left out; they make up all but 4% or so of the library.

SMILES	aDG glyco act	GRIN3A LBD mod	FAS-TE inh	ADAM17 inh	ADAM10 inh
CCN(CC)CCCN=Cc1c(O)n(-c2cccc(C)c2C)c(=O)[nH]c1=O	0	11*	-5	-2	-1
COC(=O)C1=C(c2ccc(F)cc2F)C[C@@H]2CC[C@H]1N2C(=O)NCc1ccc(F)cc1	0	-1	0	-3	76*
O=C(c1ccccc1F)c1cn(CC(=O)N2CCCC2)c2ccccc12	0	1	0	0	10
CCOC(=O)[C@]12Cc3cc(C)ccc3[C@H]1N(C)C(=O)c1ccccc12	0	·	6	-3	-14
CCCCn1c(O)c(C(CC)=NCc2ccc(F)cc2)c(=O)[nH]c1=O	1	1	6	-1	11
O=[N+]([O-])c1ccc(N2CCCC(C(F)(F)F)C2)c2ccncc12 (stereo not drawn)	1	-1	21	2	6
COC(=O)C[C@]1(C(=O)OC)CN(C#N)N(c2ccc(Cl)cc2)C12c1ccccc1-c1ccccc12	-1	2	15	7	31*
Cc1cc2c(C(C)C)c(O)c(O)c(C=O)c2c(O)c1-c1c(C)cc2c(C(C)C)c(O)c(O)c(C=O)c2c1O	0	·	48	12*	41*
CN1CN(c2ccccc2)C2(CCN(CCCSc3ccccc3NC(=O)/C=C/c3ccccc3)CC2)C1=O	0	-3	14	14*	8
COC1C(OC(=O)c2ccc(C)[nH]2)C(O)C(Oc2ccc3c(O)c(NC(=O)c4ccc(O)c(CC=C(C)C)c4)c(=O)oc3c2Cl)OC1(C)C (stereo not drawn)	0	20*	10	6	9
O=C(Nc1ccc(C(F)(F)F)cc1)c1cccn(Cc2ccc3c(c2)OC(F)(F)O3)c1=O	1	25*	43	0	8
C[C@]12CCC3C(CC[C@H]4C[C@H](O)CC[C@]34C)C1C[C@@H](CCCCl)[C@@H]2O (stereo partly drawn)	0	·	16	2	8
CCCNC(=O)N1[C@H]2CC[C@@H]1C(C(=O)OC)=C(c1ccc(Cl)c(C(F)(F)F)c1)C2	1	24*	0	3	3
O=C(Nc1ccc(Cl)cc1)N1CC2CC(C1)c1cccc(=O)n1C2 (stereo not drawn)	0	11*	-1	-6	1
O=C(Nc1cccc(C(F)(F)F)c1)c1cccn(Cc2ccc3c(c2)OC(F)(F)O3)c1=O	0	25*	36	-2	0
CCC(C)NC(=O)c1c(N)n(Cc2ccc3c(c2)OCO3)c2nc3ccccc3nc12 (stereo not drawn)	4	15*	19	-23	-80
C=C(C)[C@@]12OC3(c4ccccc4)O[C@@H]1C1[C@@H]4O[C@]4(CO)[C@@H](O)[C@]4(O)C(=O)C(C)=C[C@H]4[C@@]1(O3)[C@H](C)[C@H]2OC(=O)/C=C/C=C/c1ccccc1 (stereo partly drawn)	0	2	57*	·	·
CC(C)Oc1cccc(NC(=O)c2cccn(Cc3ccc4c(c3)OC(F)(F)O4)c2=O)c1	0	7	47	0	-3
CCC(c1nnnn1-c1ccc2c(c1)OCCO2)N1CCC(n2c(=O)[nH]c3ccccc32)CC1 (stereo not drawn)	0	·	4	0	4
O=C1NCN(c2ccccc2)C12CCN(C(c1ccccc1)c1nnnn1-c1ccc3c(c1)OCCO3)CC2 (stereo not drawn)	0	·	20	-1	-13
O=C(c1cc(C(=O)NCc2ccccc2)c(=O)n(Cc2ccccc2)c1)c1cc(Cl)ccc1O	0	13*	21	-1	1
O=c1[nH]c(=O)n(CC2CCCO2)c(O)c1/C=C1\C=Nc2ccccc21 (stereo not drawn)	0	-1	-4	-2	-4
COC(=O)C1=C(c2ccc(OCc3ccccc3)cc2)C[C@@H]2CC[C@H]1N2C(=O)NCc1ccc(OC)c(OC)c1	0	2	12	5	12
N#CCCn1cc(C(=O)Nc2ccc(F)cc2)c(-c2ccccc2)n1	0	-2	-5	-3	-3
CCn1c(=O)n(CC(=O)N2CCC3(CC2)OCCO3)c(=O)c2ccccc21	0	14*	-9	0	-4
O=c1[nH]c(=O)n(Cc2ccccc2)c(O)c1/C=C1\C=Nc2ccccc21	0	10*	-7	-1	-7
CCOC(=O)C1(CCc2ccccc2)CCN(Cc2ccc3c(c2)OCCO3)CC1	1	0	10	-4	-1
CCOC(=O)[C@]12Cc3cc(Cl)ccc3[C@H]1N(C)C(=O)c1ccccc12	0	·	0	6	0
